Rows were chosen to be rich in hits. Some 2.8% of all compounds tested hit in one or more screens of this group.
WRN inhibitor = blocks human WRN helicase. AID 651768. WRN helicase unwinding, fluorescent forked duplex, kinetic. Q14191. 0.46% of 360,000 active. Potency, µM (titrated, usually from 114 µM), for the others: at the highest dose activity change, negative = inhibition, usual class: inhibitors; also: potency is read from the fitted curve at half-maximal effect; % is scaled to controls: 0 for no effect and ±100 for the full control effect; nearly all actives have a fitted effect of over 55% in size
Target sequence (Q14191 whole entry, looked up): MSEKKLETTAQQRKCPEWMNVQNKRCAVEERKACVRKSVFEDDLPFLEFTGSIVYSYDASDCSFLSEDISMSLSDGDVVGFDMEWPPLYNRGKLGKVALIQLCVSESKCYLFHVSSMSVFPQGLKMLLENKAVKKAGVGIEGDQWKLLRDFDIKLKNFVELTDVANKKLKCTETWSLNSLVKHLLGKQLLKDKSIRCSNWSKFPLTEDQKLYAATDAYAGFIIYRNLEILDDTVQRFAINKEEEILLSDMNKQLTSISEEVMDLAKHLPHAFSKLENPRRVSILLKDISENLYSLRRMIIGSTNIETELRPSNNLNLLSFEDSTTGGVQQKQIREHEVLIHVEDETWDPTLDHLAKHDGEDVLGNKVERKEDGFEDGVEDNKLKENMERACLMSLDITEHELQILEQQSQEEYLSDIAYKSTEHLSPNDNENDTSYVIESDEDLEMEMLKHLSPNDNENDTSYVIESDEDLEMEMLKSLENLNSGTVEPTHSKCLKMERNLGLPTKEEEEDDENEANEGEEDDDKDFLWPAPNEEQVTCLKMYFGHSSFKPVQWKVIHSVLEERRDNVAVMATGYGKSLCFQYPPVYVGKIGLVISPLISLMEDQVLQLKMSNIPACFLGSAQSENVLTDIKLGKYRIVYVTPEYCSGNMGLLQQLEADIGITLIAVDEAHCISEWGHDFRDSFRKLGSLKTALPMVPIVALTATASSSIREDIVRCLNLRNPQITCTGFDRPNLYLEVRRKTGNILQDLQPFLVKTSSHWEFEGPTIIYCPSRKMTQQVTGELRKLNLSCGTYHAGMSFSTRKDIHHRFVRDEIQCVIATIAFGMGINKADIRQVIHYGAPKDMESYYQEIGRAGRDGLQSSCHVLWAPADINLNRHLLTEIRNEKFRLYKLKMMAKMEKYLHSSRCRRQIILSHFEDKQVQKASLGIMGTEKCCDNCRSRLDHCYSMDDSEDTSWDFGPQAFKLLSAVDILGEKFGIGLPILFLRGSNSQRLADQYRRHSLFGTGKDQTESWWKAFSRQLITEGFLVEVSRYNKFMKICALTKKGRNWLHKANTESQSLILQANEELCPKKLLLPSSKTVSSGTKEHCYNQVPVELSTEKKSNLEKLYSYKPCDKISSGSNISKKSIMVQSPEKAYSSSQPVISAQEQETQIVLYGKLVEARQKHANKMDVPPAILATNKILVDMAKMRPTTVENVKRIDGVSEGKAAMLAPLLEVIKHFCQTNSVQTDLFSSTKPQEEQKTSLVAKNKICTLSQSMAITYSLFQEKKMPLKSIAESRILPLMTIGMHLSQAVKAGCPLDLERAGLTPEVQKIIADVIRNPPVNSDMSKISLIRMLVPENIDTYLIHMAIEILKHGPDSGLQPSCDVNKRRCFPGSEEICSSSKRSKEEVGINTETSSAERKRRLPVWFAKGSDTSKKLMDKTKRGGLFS
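Kinetic red-fluorescence monitoring (525/598 nm) tracks WRN helicase activity after 100 nM fluorophore-quencher forked duplex and 2 mM ATP are added to 20 nM enzyme pretreated 15 min at room temperature with compound.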
Pol beta inh = blocks human DNA polymerase beta activity | Pol beta primer extension/strand displacement, fluorescence kinetic | Potency, µM (top dose mostly 114 µM), without a hit: top-dose activity change, negative = inhibition, actives largely listed as inhibitors | 1.3% of 340,000 active; also: potency is read from the fitted curve at half-maximal effect; % is scaled to controls: 0 for no effect and ±100 for the full control effect
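Homogeneous kinetic assay of primer extension and strand displacement by 10 nM Pol beta, preincubated 15 min at room temperature with compound before 50 nM substrate (final) was added. Read at 0 and 10 min; four-parameter Hill fit.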
POLI inh = inhibitors of human DNA polymerase iota; Pol iota fluorescent replication assay, 10 min; Q9UNA4; Potency, µM (top dose mostly 115 µM), for the others: at the top dose activity, negative = inhibition, hits mostly inhibitors; 1% of 390,000 active; also: potency is read from the fitted curve at half-maximal effect
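Fluorescent replication assay read twice, at 0 min and 10 min after adding 50 nM (final) substrate. Enzyme (10 nM) and compounds were first incubated 15 min at room temperature; enzyme-free buffer wells were negative controls.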
Pol eta inh = inhibitors of human DNA polymerase eta. Q9Y253. recombinant Pol eta, fluorescent DNA replication assay. Potency, µM (top dose mostly 114 µM), for inactives: at the top dose activity change, negative = inhibition, hits mostly inhibitors. 1.2% of 390,000 active; also: potency is read from the fitted curve at half-maximal effect; % is scaled to controls: 0 for no effect and ±100 for the full control effect
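Pol eta at 10 nM preincubated with compounds 15 min at room temperature; reaction started with fluorescent substrate (50 nM final) and read kinetically at 0 and 10 min.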
Pol kappa inh = DNA polymerase kappa (human) inhibition. Q9UBT6. purified Pol kappa, fluorescent DNA synthesis assay, 10 min. Potency, µM (titrated, usually from 107 µM), inactives show top-dose activity, negative = inhibition, usual class: inhibitors. 0.53% of 400,000 active. AID 588579; also: potency is read from the fitted curve at half-maximal effect; % is scaled to controls: 0 for no effect and ±100 for the full control effect
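Enzyme at 10 nM met test compounds for 15 min at room temperature. Substrate addition (50 nM final) began the reaction, which was monitored by fluorescence at 0 and 10 min.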
PI5P4Ka inh = blocks human PI5P4K alpha kinase activity | PI5P4Kalpha enzyme, ADP-Glo luminescence, 60 min; stronger effect = lower value | P48426 | max response, % | 1.2% of 330,000 active; active = max response of -50% or lower; inconclusive = between -30% and -50%; inactive = -30% or higher; also: value at the top dose of about 77 µM; % is scaled to controls: 0 for no effect and ±100 for the full control effect
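ADP-Glo luminescence end-point read after a 60 min room-temperature kinase reaction of PI5P4Kalpha plus substrate, initiated with ATP at 5 microM final. Buffer: 0.038 M HEPES pH 7.4, EGTA, 0.1% CHAPS, 5% DMSO.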
ADP-Glo interf = counter-screen for PI5P4K inhibitors: ADP-Glo detection interference, no enzyme; shares compounds with PI5P4Ka inh; Potency, µM (highest dose often 76.9 µM), for inactives: at the top dose activity change, negative = inhibition, hits mostly inhibitors; 1,100 tested, under 10 active; ADP-Glo detection counter-screen, luciferase luminescence, no enzyme; AID 743285
* marks the source's active call; other numbers are inactive results; ? = inconclusive; nt = no result given; [ ] = dose if it differs, or a comment. Unless noted, calls follow the shape of the dose curve; as a rule, active = well fitted curve in the direction sought with a large enough effect; inconclusive = small, poorly fitted or top-dose-only effect, or another doubt; inactive = no such curve, though single readings can be large; an effect the other way counts as inactive or inconclusive.

SMILES	WRN inhibitor	Pol beta inh	POLI inh	Pol eta inh	Pol kappa inh	PI5P4Ka inh	ADP-Glo interf
CCOC(=O)c1c(S(=O)(=O)N2CCC(C(=O)Nc3cccc(C)n3)CC2)c(C)n(C)c1C	nt	9.8%	47.8%	-14.1%	-6.5%[60.1 µM]	nt	nt
O=C(O)c1ccc(-c2nnn(Cc3cccc(C(F)(F)F)c3)n2)cc1	-4.8%	1.4%	-11.8%	-1.2%	4.6%	-52.1*	-3.0%
CCOC(=O)C1=C(C)N=c2s/c(=C/c3ccccc3)c(=O)n2C1c1ccc(OC)c(OC)c1 (stereo not given)	14.9%	28.1%	14.0%	-14.0%	-4.4%	-2.9	nt
Cc1ccc(-n2c(=O)c3c(C)c(C(=O)N(C)C)sc3n(CC(=O)N(C)c3ccccc3)c2=O)cc1C	nt	1.2%	-12.2%	0.9%	-4.0%[60.1 µM]	nt	nt
NC(Cc1ccc(C(F)(F)F)cc1)c1csc(NC(=O)Nc2ccccc2)n1 (stereo not given)	-9.2%	nt	nt	nt	nt	-56.0*	-2.2%
Fc1cccc(Cc2c(-c3ccco3)nc3ccc(Br)cn23)c1	-32.4%	nt	nt	nt	nt	-63.7*	-4.3%
Cc1c(C(=O)OCC(C)C)[nH]c2c1C(=O)CC(c1ccco1)C2 (stereo not given)	-16.8%[57.1 µM]	25.1µM*	?	31.6µM*	-27.0%	-55.7*	-13.3%
O=C(NCc1ccccn1)c1ccc(NS(=O)(=O)c2cccc([N+](=O)[O-])c2)cc1	-5.2%	nt	-2.8%	-20.0%	5.6%	0.5	nt
CC1CCc2c(sc3ncnc(NS(=O)(=O)c4cccs4)c23)C1 (stereo not given)	4.9%	26.6%	6.0%	-17.2%	-3.1%	-54.7*	2.0%
CC(=O)Cn1nnc2sc(-c3ccccc3)cc2c1=O	-9.4%	?	-21.2%	?	-26.1%	-54.0*	2.5%
O=C(NC1CC1)C1=C[C@@H](c2c[nH]c3ccccc23)C[C@@H](OCc2ccc(CO)cc2)O1	-2.0%	3.1%	?	-2.1%	-13.1%	-50.5*	-6.9%
COc1ccccc1OCC(=O)Nc1ccc2c(c1)OCO2	?	50.1µM*	?	?	-25.1%	-50.4*	0.0%
Cc1ccc(C)c(N2CCN(C(=O)c3cc(S(=O)(=O)N4CCCCCC4)cn3C)CC2)c1	nt	15.6%	11.7%	-22.5%	-3.2%[60.1 µM]	nt	nt
Cc1nn(CCCC(=O)NCc2ccc(F)cc2)c(=O)c2c1sc1ccccc12	nt	-9.2%	34.3%	-8.6%	3.6%	nt	nt
O=c1c(Cc2ccccc2)c(O)nc2n1CCS2	7.3%	36.1%	6.3%	11.6%	1.0%	-55.3*	3.9%
Cc1c(Cl)cccc1NC(=O)Cn1nnc(C(=O)NCc2cccs2)c1N	?	?	89.1µM*	79.4µM*	-26.0%	?	-7.4%
C=CCNC(=O)NC(=O)COC(=O)CC(NC(N)=O)c1ccc(Cl)cc1 (stereo not given)	-16.6%	-4.1%	6.9%	-15.3%	-1.6%	7.6	nt
O=C(NCc1ccncc1)c1ccc2nc([C@@H]3O[C@H](CO)[C@H](O)[C@H](O)[C@H]3O)[nH]c2c1	-0.6%	nt	nt	nt	nt	0.9	nt
CCOC(=O)CCN(c1ccccc1)S(=O)(=O)c1ccc2[nH]c(=O)ccc2c1	nt	16.8%	3.9%	-11.1%	-3.7%[60.1 µM]	nt	nt
Cn1c(CCNC(=O)c2ccco2)nc2ccccc21	11.7%	nt	20.6%	-20.3%	-10.3%	-2.9	nt
Cc1ccc2oc(=O)c3cnn(CC(=O)Nc4cccc(C(F)(F)F)c4)c3c2c1	nt	3.1%	26.3%	-14.6%	-9.6%	nt	nt
CCOc1ccc(S(=O)(=O)N(C(=O)c2ccco2)c2cc3sc(=O)oc3c3ccccc23)cc1	?	-0.4%	?	-19.2%	-8.4%	-57.5*	2.2%
Cc1cccc(-c2nc(SCC(=O)NCc3ccco3)c3c(=O)n(C)c(=O)n(C)c3n2)c1	nt	-18.3%	14.8%	-20.2%	-0.6%[60.1 µM]	nt	nt
CC(C)CN(C)c1ccc(/C=C2\C=Cc3ccccc32)cc1	nt	nt	10.4%	nt	1.3%	nt	nt
Cc1ccc(NC(=O)N2CCC(NC(=O)c3cccc(C)c3)CC2)cc1	-7.5%	-12.6%	?	12.5%	-24.8%	-77.8*	-5.1%
Cc1cc(NC(=O)COc2cccc(C)c2C)no1	0.1%	?	12.4%	-16.1%	5.3%	0.7	nt
Oc1cccc(/C=N/Nc2ncnc3c2ncn3Cc2ccccc2)c1	-24.9%	0.7%	-5.1%	-7.8%	-19.8%	-3.1	nt
NC(=S)N=Nc1c(O)[nH]c2ccc(F)cc12	-17.3%	28.4%	32.1%	-15.0%	-4.3%	-9.7	nt
Cc1nc2nc(NC(=O)c3ccc(C(C)(C)C)cc3)[nH]n2c(=O)c1Cc1ccccc1	nt	-0.8%	2.2%	-1.0%	-19.1%	nt	nt

Screening results (PubChem)
